This note sets out measurements from PubChem BioAssay AID1259310 (The Scripps Research Institute Molecular Screening Center, 2017).

Hit rate of the full screen: of about 650,000 compounds, about 850 (0.13%) were called active. The sample as a whole holds a higher share of actives than the screen did. Values without a mark were called inactive. Rule as the data show it: active = normalized activity above about 1.9%; inactive = the rest.

The target of the experiment is F-box/WD repeat-containing protein 7 (Homo sapiens) (UniProt Q969H0). As to the kind of experiment: FBW7 E3 ligase activators, primary screen, biochemical, AlphaScreen, human (AID 1259310).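 Also: purified mutant Fbw7 with reduced substrate affinity.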 The note with it: AlphaScreen FBW7–phospho-cyclin E peptide binding, activator screen; at 26.1 µM; stronger effect = higher value.
Sequence of F-box/WD repeat-containing protein 7 (Homo sapiens) (Q969H0 whole entry, looked up): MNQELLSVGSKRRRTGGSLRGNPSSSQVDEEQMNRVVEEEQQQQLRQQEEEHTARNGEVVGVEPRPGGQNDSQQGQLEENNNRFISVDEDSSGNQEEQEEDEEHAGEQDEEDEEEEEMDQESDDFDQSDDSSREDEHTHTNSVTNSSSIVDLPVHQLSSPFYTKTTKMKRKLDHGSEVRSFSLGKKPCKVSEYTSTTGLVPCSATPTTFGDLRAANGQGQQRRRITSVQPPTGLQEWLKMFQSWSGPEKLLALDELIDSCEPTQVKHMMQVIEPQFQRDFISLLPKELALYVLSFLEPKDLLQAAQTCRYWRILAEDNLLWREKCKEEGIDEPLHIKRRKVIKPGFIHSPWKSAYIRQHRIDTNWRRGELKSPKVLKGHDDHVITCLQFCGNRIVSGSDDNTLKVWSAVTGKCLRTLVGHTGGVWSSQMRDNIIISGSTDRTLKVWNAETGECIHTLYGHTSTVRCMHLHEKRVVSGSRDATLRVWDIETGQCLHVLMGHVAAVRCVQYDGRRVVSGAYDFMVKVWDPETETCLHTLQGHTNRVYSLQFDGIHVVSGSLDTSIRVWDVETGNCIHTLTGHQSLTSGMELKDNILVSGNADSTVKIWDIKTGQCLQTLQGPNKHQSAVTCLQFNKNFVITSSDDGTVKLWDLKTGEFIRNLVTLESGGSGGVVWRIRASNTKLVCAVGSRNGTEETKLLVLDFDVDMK
`CC(C)CC(C(=O)NC1CCCC1)N(C(=O)c1snc(C(N)=O)c1N)C1CCCC1` (centres undefined): the normalized activity (activation) is 0.18%. As to `CC(=O)Nc1ccc(Nc2nc(Nc3cnccn3)nc3c2ncn3-c2ccccc2)cc1`, the normalized activity (activation) was 2.09% (active). On to `C#CCN1C(=O)C(O)(CC(=O)c2ccc(OC)c([N+](=O)[O-])c2)c2ccccc21` (centres undefined), for which the normalized activity (activation) was 0.12%. For `CN(C)C(=O)CN(C)C(=O)c1c(C(F)(F)F)nc2ccccn12`, the normalized activity (activation) is 0.23%. The same measure for `COc1ccc(OC)c(C2Nc3cccc4cccc(c34)N2)c1`: 0.03%. For `O=C(CN(c1ccccc1)S(=O)(=O)c1ccccc1[N+](=O)[O-])N/N=C/c1ccco1`, the normalized activity (activation) was 2.75% (active). As for `Cc1ncn(-c2ccc(Nc3cc(-c4nocc4-c4ccccn4)ccn3)cc2)n1`, the normalized activity (activation) was 2.76% (active). Regarding `NC(=O)c1ccccc1NC(=S)NC(=O)/C=C/c1cccc([N+](=O)[O-])c1`, the normalized activity (activation) is 0.01%.

Consider `COc1ccccc1C1N(Cc2ccccc2)CCN1Cc1ccccc1`, for which the normalized activity (activation) was 0.1%. As to `COC(=O)COc1ccc(S(=O)(=O)N2CCN(c3cc(Cl)ccc3C)CC2)cc1`, the normalized activity (activation) is -0.32%. For `Cc1ccc(Oc2ccc(N(C)C(=O)Nc3ccc(Cl)cc3)cc2)nn1`, the normalized activity (activation) is 0.86%. The same measure for `c1cnc(Sc2nnc3ccccn23)nc1`: 0.1%; for `COCCn1nnnc1C(c1cc2cc(C)c(C)cc2[nH]c1=O)N1CCCCC1` (centres undefined): -0.02%.

As to `CC(=O)Nc1ccc(Nc2nc(Nc3ccncn3)nc3c2ncn3-c2ccsc2)cc1`, the normalized activity (activation) was 0.77%. Take `COc1ccc(C(c2nnnn2C(C)(C)C)N2CCN(c3ccccc3)CC2)cc1` (centres undefined): the normalized activity (activation) was 0.3%. On to `O=C(Nc1ccc(N2CCOCC2)cc1)c1cccc(-n2nccc2NC(=O)C2CC2)c1`, for which the normalized activity (activation) is 0.06%. Take `CN(C)CCN(C)c1nc(C2COc3ccc(C(N)=O)cc3C2)nc2ccc(-c3cn[nH]c3)cc12` (centres undefined): the normalized activity (activation) is 1.23%. For the compound `CCOc1ccc(-n2nc(C(=O)Nc3ccccc3C(F)(F)F)c3ccccc3c2=O)cc1`, the normalized activity (activation) is -0.03%. The same measure for `CN(C)c1ccc(C(c2nnnn2C(C)(C)C)N2CCN(Cc3ccccc3)CC2)cc1` (centres undefined): 1.85% (active); for `CCC(c1nnnn1CCC(C)C)N1CCN(c2ccccc2)CC1` (centres undefined): 0.24%. Consider `CCCCOC(=O)c1cccc(NC(=O)CN2C(=O)c3ccccc3C2=O)c1`, for which the normalized activity (activation) is 0.09%. With `O=C(c1nc2ccccc2s1)N1CCN(c2nc3ccccc3s2)CC1`, the normalized activity (activation) was 0.01%. Take `CC(=O)Nc1ccc(Nc2nc(Nc3ccc(-n4ccnc4)cc3)nc3c2ncn3-c2ccsc2)cc1`: the normalized activity (activation) is -0.15%. Regarding `COCCOC(=O)C1=C(C)NC2=C(C(=O)CC(c3ccccc3)C2)C1c1cc(OC)ccc1OC` (centres undefined), the normalized activity (activation) was 0.27%.

As to `C[N+](C)(C)CCNC(=O)c1c(O)c2c([nH]c1=O)CCCC2`, the normalized activity (activation) was 0.2%. In the case of `CCN(CC)C(=O)Cn1ncn2c(cc3ccsc32)c1=O`, the normalized activity (activation) is -0.03%. For `O=C(CN1C(=O)c2cccc([N+](=O)[O-])c2C1=O)OCC(=O)c1ccc(Cl)cc1`, the normalized activity (activation) is -0.01%. The figure for `CCSC1=NSC2=NC(=O)/C(=C\c3ccc(OC)cc3)C(=N)N12` is 0.04%; for `Cc1ccc2[nH]cc(C(=O)c3ccccc3)c(=O)c2c1` it is 0.18%. As for `CCN(CC)c1ccc2nnc(CCC(=O)Nc3ccc(C(=O)OC)cc3)n2n1`, the normalized activity (activation) is 0.06%. The figure for `Cc1cc(C(=O)N2CCC(c3[nH]ncc3-c3ccncc3)CC2)c(C)[nH]1` is 0.63%.

Consider `Cc1cc(C)nc(/N=C(\N)N2CCOCC2)n1`, for which the normalized activity (activation) is 0.35%. Take `O=C(Cc1cccs1)NCCS(=O)(=O)N1CCN(c2ccccn2)CC1`: the normalized activity (activation) is 0.01%. For `CN(C)c1cccc(Nc2cccc(C(=O)NC3CC3)n2)c1`, the normalized activity (activation) was -0.12%. Consider `O=C1C(=O)N(c2nc3ccccc3s2)C(c2ccc(O)cc2)/C1=C(\O)c1ccc(Cl)cc1` (centres undefined), for which the normalized activity (activation) is -0.15%. As to `CCOc1cc(OCC)cc(C(=O)Nc2cc3nn(-c4ccc(OC)cc4)nc3cc2C)c1`, the normalized activity (activation) is -0.15%. For the compound `COc1ccc(C2Nc3cccc4cccc(c34)N2)c(OC)c1OC`, the normalized activity (activation) was 0.39%.

Turning to `CCCCSc1nnc2c(n1)OC(c1ccc(N(C)C)cc1)Nc1ccccc1-2` (centres undefined), the normalized activity (activation) was 0.3%. As to `NC(=O)CN(c1ccccc1)S(=O)(=O)c1ccccc1[N+](=O)[O-]`, the normalized activity (activation) was -0.14%. `O=C(Nc1ccc(C(=O)Nc2nccs2)cc1)c1ccc2c(c1)C(=O)N(c1ccccc1-c1ccccc1)C2=O`: the normalized activity (activation) was -0.08%. The same measure for `Cc1ncn(-c2ccc(Nc3cc(-c4cnn(C(C)C)c4-c4ccc(F)cc4)ccn3)cc2)n1`: 0.79%; for `COc1cccc(NC(=O)CSc2ccc(Br)cc2)c1`: 0.07%. For the compound `N/C(=N\OCc1cc2c(cc1Cl)OCO2)c1nonc1N`, the normalized activity (activation) is 0.4%. Regarding `O=c1c(NCCN2CCCCCC2)c(-c2ccc(Cl)cc2)c1=O`, the normalized activity (activation) was 0%. In the case of `Cc1ccc(C(C)C)c(OCC(=O)Oc2ccc3c(c2)oc(=O)c2ccccc23)c1`, the normalized activity (activation) was -0.05%. The same measure for `COCc1cc(C)nc(OCC(=O)c2ccccc2)c1C#N`: 0.04%; for `COc1ccc(N=C2CCC(O)=C2C(C)=O)cc1`: 0.05%; for `O=C(CC(=O)c1ccccc1O)c1ccccc1`: 0.25%.

For `O=C(CSC1=NS(=O)(=O)c2ccccc21)Nc1ccc(Br)cc1`, the normalized activity (activation) was -0.05%. Regarding `COc1ccc(SCC(=O)NNC(=S)Nc2ccccc2)cc1`, the normalized activity (activation) was 2.07% (active). As to `COC(=O)CSC1=C(C#N)C(c2ccccc2Cl)C(C(=O)Nc2ccccc2OC)=C(C)N1` (centres undefined), the normalized activity (activation) was -0.06%. Regarding `CN(C)CCCNc1ncc2c(n1)c(=O)c(C#N)c1[nH]c3ccccc3c(=O)n12`, the normalized activity (activation) was -0.01%.

As to `O=C(Nc1ccccc1[N+](=O)[O-])c1cc(S(=O)(=O)Nc2cccc(F)c2)ccc1Cl`, the normalized activity (activation) is -0.02%. Consider `COc1cc(Cl)c(C)cc1NC(=O)CCNC(=O)Cn1cnc2sc3c(c2c1=O)CCCC3`, for which the normalized activity (activation) is -0.1%.

In the case of `CCOc1ccc(NC(C)C(=O)N/N=C/c2ccccc2O)cc1` (centres undefined), the normalized activity (activation) is -0.35%. On to `O=C(c1cnsc1)N1CCC(c2[nH]ncc2-c2ccncc2)CC1`, for which the normalized activity (activation) was 2.18% (active).

Regarding `Cc1cccc(C)c1NC(=O)C(=O)NCCCO`, the normalized activity (activation) is 0.01%. As to `O=C1CC(c2noc(-c3ccco3)n2)CN1c1ccccc1` (centres undefined), the normalized activity (activation) was -0.17%. Take `Cc1cc(C(=O)C(=O)c2nccn2C)c(C)n1C`: the normalized activity (activation) was 0.04%. In the case of `COc1ccc(CC(=O)NNC(=O)c2ccccc2Cl)cc1`, the normalized activity (activation) was -0.11%. The figure for `Cc1sc2ncn3c(SCC(=O)N4CCc5ccccc54)nnc3c2c1C` is -0.09%; for `CCN1C(=O)c2cccc3c(NC(=O)C4CCCN4S(=O)(=O)c4ccc(OC)cc4)ccc1c23` (centres undefined) it is -0.03%. For `N#Cc1c2c(c(-n3ccnc3)n3c1nc1ccccc13)CCC2`, the normalized activity (activation) is 0.17%.

Take `CC(=O)N(C)c1nc(-c2cccc(N(C)C)c2)ccc1C(=O)NC1CCCCC1`: the normalized activity (activation) was 1.86% (active).

In the case of `COc1ccc(Br)cc1CN(C)Cn1cnc2ccccc21`, the normalized activity (activation) is -0.03%. On to `NNC(=O)CNC(=O)CNS(=O)(=O)c1ccc([N+](=O)[O-])cc1`, for which the normalized activity (activation) was 1.97% (active). For the compound `O=c1[nH]c(C2COc3ccc(F)cc3C2)nc2ccc(-c3cn[nH]c3)cc12` (centres undefined), the normalized activity (activation) was -0.05%. The figure for `O=C(CNC(=O)OCc1ccccc1)Oc1ccc2c(-c3ccccc3)cc(=O)oc2c1` is -0.09%; for `COCCCN1C(=O)C2C(C(=O)Nc3cccc(C)c3)C3C=CC2(O3)C1C(=O)NC1CCCC(C)C1C` (centres undefined) it is 0.2%; for `O=C(CSc1nnc(Nc2ccccc2)s1)c1ccc(F)cc1` it is -0.08%. As for `O=C(O)CCCN1C(=O)C(=O)/C(=C(\O)c2ccccc2)C1c1cccc(F)c1` (centres undefined), the normalized activity (activation) is -0.31%.

For `CCOc1ccc(C(=O)Nc2cc3nn(-c4ccc(C)cc4)nc3cc2C)cc1[N+](=O)[O-]`, the normalized activity (activation) was 2.14% (active).

As to `Cc1ccc(-c2csc(/C(C#N)=C/c3ccccc3[N+](=O)[O-])n2)cc1`, the normalized activity (activation) is -0.09%. As for `CC1(C)N=C(SCC(=O)Nc2ccc(Br)cc2)C(c2ccccc2)=N1`, the normalized activity (activation) was 2.4% (active).

With `CN(C)c1ccccc1C(=O)c1ccccc1`, the normalized activity (activation) was 2.06% (active). Take `CCOC(=O)C1=C(C)NC(=S)NC1c1cc(OC)ccc1O` (centres undefined): the normalized activity (activation) was 0.11%. With `CNc1cc(-c2ccnc(Nc3ccc(-n4cnc(C)n4)cc3)c2)no1`, the normalized activity (activation) is 0.51%. The figure for `CC(=O)c1ccc(N2C(=O)C3C(C2=O)C2(C)c4ccccc4C3(C)c3ccccc32)cc1` (centres undefined) is -0.19%; for `Cc1ccc2nc(SCC(=O)Nc3ccccc3C(N)=O)[nH]c2c1` it is 0.11%. Consider `COCCn1nnnc1C(c1cc2cc(C)cc(C)c2[nH]c1=O)N1CCOCC1` (centres undefined), for which the normalized activity (activation) was 2.29% (active).

Regarding `O=C(COc1ccc(Cl)cc1)NNC(=O)C(Cc1ccccc1)N1C(=O)c2ccccc2C1=O` (centres undefined), the normalized activity (activation) was 0.06%. `COc1cccc(-c2nc(-c3ccccc3)c(-c3ccccc3)[nH]2)c1O`: the normalized activity (activation) was -0.07%. Turning to `N/C(=N\OC(=O)CCCOc1ccc(Cl)cc1Cl)c1nonc1N`, the normalized activity (activation) was 4.98% (active).

`CCOC(=O)CSc1nc2ccsc2c(=O)n1CCc1ccc(OC)c(OC)c1`: the normalized activity (activation) is 0.46%. For the compound `COc1ccc(N2CCN(C(CNC(=O)C(C)C)c3ccco3)CC2)cc1` (centres undefined), the normalized activity (activation) was 0%.

For the compound `Cc1cc(Nc2ccc(Cl)cc2)n2c(nc3ccccc32)c1C#N`, the normalized activity (activation) is -0.02%. The figure for `CCOC(=O)C1=C(C)N=c2s/c(=C\c3ccc(OCc4ccc([N+](=O)[O-])cc4)c(OC)c3)c(=O)n2C1c1ccc2c(c1)OCO2` (centres undefined) is 0.04%; for `CC1=C(C(=O)Nc2cccc(C(=O)Nc3cccc(Cl)c3C)c2)SCCO1` it is -0.1%; for `Cc1ccc2nc(NC(=O)c3cc(-c4ccc(Cl)s4)nc4ccccc34)sc2c1` it is -0.02%.

With `O=C(CCCOc1ccc(Cl)cc1Cl)N1CCCC1`, the normalized activity (activation) is 0.05%. In the case of `Oc1ccccc1-c1nc(-c2cccc(C(F)(F)F)c2)c(-c2ccccc2)[nH]1`, the normalized activity (activation) was 0.23%. With `O=C(O)CSc1ccc2nnc(-c3ccc(F)cc3)n2n1`, the normalized activity (activation) is 0.39%. For the compound `CC(C)CNC(=O)c1ccccc1I`, the normalized activity (activation) was 1.93% (active). As to `Cc1ccccc1Nc1nc(-c2c(C)nc3ncccn23)cs1`, the normalized activity (activation) was 0.01%.
